# For some assays here: Entries with a potency or affinity are not part of this list.
# Tests used:
# Set-up in all cases: scale not given: direction of the effect not stated beside the values
# [1] = molecular target: Protein translocase subunit SecA (Escherichia coli (strain K12)) (UniProt P10408); assay: Assay to Identify E. coli SecA ATPase Inhibitors; assay type: functional; details: 30 µM
# [2] = molecular target: T1, Ubiquitin-activating enzyme e1, putative (Leishmania donovani (strain BPK282A1)) (UniProt E9BSI1); assay: Leishmania donovani Ubiquitin Activating Enzyme (LdE1); assay type: functional; details: 30 µM
# T1 sequence (whole entry): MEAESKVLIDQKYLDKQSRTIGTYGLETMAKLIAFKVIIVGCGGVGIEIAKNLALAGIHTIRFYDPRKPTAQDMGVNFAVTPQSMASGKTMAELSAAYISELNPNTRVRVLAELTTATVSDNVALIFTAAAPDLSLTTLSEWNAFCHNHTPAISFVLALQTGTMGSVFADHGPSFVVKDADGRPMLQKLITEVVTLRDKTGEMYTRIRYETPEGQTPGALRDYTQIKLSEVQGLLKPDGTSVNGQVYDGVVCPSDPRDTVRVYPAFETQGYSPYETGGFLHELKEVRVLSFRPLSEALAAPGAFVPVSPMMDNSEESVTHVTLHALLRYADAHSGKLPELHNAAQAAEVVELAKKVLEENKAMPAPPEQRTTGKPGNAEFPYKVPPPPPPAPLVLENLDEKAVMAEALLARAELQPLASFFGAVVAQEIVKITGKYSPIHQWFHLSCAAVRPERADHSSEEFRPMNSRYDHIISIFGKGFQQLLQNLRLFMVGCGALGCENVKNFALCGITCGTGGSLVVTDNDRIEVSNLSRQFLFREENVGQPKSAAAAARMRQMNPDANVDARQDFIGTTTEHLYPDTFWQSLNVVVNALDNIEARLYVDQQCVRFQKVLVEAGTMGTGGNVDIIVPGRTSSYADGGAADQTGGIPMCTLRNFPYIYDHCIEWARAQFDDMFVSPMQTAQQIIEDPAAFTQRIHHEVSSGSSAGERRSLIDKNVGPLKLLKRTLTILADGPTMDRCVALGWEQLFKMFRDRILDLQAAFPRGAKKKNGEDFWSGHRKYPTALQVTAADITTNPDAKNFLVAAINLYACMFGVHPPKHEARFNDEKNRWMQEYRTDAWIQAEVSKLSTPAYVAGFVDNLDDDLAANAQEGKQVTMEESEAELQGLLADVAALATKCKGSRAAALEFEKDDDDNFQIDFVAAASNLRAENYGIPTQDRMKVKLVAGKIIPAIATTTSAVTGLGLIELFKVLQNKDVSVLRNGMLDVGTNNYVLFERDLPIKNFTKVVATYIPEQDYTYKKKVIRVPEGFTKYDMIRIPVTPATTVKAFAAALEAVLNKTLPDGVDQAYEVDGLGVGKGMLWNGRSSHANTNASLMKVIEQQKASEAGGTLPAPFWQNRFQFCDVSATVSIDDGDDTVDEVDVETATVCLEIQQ
# [3] = molecular target: AMP-activated protein kinase, AMPK (Homo sapiens) (UniProt P54646+O43741+P54619+Q9UGJ0+Q9Y478+Q13131+Q9UGI9); assay: AMP-dependent Kinase enzyme assay. An in vitro enzyme assay that detects ADP turnover that is directly proportional to AMPK activity. This uses naive AMPK that is activated during the assay with MK-8722; assay type: functional; details: 30 µM
# [4] = molecular target: Sialic acid-binding Ig-like lectin 9 (Homo sapiens) (UniProt Q9Y336); assay: Hs-Siglec9 ALPHAscreen SOP 20170721; details: 10 µM
# Chain of Sialic acid-binding Ig-like lectin 9 (Homo sapiens) (Q9Y336 whole entry): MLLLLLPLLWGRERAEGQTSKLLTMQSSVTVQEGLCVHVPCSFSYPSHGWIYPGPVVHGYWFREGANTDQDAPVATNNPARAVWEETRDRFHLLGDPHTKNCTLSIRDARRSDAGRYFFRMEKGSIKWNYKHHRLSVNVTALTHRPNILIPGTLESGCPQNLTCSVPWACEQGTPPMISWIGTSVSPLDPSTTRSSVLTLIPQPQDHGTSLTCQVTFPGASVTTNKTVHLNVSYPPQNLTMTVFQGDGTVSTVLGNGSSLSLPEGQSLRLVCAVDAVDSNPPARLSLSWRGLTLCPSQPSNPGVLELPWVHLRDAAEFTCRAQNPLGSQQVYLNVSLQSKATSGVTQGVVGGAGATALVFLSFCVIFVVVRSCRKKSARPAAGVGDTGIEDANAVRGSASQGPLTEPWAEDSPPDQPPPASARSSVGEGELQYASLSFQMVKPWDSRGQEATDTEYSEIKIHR
# Trypanosoma cruzi = assay: Trypanosoma cruzi phosphomannomutase and mannose-1-phosphate guanylyltransferase assay; assay type: functional; details: 10 µM
# [5] = molecular target: T2, Arginase-2, mitochondrial (Homo sapiens) (UniProt P78540); assay: in vitro enzyme assay to detect the production of urea directly proportional to the activity of Arginase II; assay type: functional; details: 33.3 µM; further: in the data most compounds retested in dose-response had high values
# T2 sequence (whole entry): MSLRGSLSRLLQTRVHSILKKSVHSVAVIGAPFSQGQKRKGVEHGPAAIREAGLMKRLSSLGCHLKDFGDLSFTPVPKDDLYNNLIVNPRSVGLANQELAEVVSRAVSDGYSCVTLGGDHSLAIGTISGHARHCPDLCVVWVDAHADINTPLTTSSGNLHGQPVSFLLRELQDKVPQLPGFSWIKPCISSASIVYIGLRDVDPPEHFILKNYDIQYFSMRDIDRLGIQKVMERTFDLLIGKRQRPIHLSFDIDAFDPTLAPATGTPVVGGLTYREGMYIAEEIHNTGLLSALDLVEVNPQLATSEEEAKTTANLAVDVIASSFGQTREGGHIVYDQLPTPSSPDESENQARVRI
# [6] = molecular target: T3, Proteasome subunit beta (Trypanosoma cruzi) (UniProt O96673); assay: Trypanosoma cruzi proteasome chymotrypsin-like activity (TcProtChymo) assay.; further: in the data most compounds retested in dose-response had high values; assay type: functional; details: 9.37 µM
# T3 sequence (whole entry): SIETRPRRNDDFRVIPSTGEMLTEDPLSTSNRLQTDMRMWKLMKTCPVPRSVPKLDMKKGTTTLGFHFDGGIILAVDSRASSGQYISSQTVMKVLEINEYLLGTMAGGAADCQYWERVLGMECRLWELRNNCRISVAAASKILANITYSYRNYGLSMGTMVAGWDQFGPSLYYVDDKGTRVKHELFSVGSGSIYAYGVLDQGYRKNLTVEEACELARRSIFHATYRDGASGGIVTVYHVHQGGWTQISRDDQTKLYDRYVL
# Homo sapiens = species on record: Homo sapiens; assay: To identify inhibition of the IFN signalling (Jak-Stat) pathway via expression of an eGFP reporter gene under the control of an IFN-stimulated response element (ISRE) containing MxA promoter.; assay type: functional; details: 30 µM
# [7] = molecular target: T4, Tyrosyl-tRNA synthetase, putative (Trypanosoma cruzi (strain CL Brener)) (UniProt Q4DSP6); assay: Trypanosoma cruzi tyrosyl tRNA synthetase (TcYRS) _High Tyrosine SOP; assay type: functional; details: 30 µM; further: in the data most compounds retested in dose-response had high values
# T4 sequence (whole entry): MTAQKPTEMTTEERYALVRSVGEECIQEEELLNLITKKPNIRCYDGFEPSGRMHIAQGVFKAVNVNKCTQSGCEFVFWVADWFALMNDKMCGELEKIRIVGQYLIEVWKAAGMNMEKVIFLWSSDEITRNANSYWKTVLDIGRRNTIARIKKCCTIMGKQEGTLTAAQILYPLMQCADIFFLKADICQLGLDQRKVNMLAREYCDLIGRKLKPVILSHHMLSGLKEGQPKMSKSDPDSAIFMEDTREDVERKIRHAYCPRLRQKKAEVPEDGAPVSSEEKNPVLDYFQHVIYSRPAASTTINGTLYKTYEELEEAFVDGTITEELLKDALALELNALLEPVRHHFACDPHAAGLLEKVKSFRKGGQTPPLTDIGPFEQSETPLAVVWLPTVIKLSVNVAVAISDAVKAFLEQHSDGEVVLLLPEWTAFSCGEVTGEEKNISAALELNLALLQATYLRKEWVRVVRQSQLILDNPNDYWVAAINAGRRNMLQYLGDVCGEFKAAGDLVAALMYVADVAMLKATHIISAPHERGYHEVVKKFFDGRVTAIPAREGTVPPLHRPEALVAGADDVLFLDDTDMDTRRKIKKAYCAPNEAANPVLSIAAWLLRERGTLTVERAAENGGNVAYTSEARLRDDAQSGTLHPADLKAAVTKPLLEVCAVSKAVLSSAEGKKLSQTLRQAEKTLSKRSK
# [8] = molecular target: T4, Tyrosyl-tRNA synthetase, putative (Trypanosoma cruzi (strain CL Brener)); assay: Trypanosoma cruzi tyrosyl tRNA synthetase (TcYRS) SOP; assay type: functional; details: 30 µM
# [9] = molecular target: Chromo domain-containing protein 1 (Saccharomyces cerevisiae (strain ATCC 204508 / S288c) (Baker's yeast)) (UniProt P32657); assay: ScCHD-1 Enzyme Inhibition Assay; assay type: functional; details: 30 µM; further: in the data most compounds retested in dose-response had high values
# Chain of Chromo domain-containing protein 1 (Saccharomyces cerevisiae (strain ATCC 204508 / S288c) (Baker's yeast)) (P32657 whole entry, the tested form may be a part): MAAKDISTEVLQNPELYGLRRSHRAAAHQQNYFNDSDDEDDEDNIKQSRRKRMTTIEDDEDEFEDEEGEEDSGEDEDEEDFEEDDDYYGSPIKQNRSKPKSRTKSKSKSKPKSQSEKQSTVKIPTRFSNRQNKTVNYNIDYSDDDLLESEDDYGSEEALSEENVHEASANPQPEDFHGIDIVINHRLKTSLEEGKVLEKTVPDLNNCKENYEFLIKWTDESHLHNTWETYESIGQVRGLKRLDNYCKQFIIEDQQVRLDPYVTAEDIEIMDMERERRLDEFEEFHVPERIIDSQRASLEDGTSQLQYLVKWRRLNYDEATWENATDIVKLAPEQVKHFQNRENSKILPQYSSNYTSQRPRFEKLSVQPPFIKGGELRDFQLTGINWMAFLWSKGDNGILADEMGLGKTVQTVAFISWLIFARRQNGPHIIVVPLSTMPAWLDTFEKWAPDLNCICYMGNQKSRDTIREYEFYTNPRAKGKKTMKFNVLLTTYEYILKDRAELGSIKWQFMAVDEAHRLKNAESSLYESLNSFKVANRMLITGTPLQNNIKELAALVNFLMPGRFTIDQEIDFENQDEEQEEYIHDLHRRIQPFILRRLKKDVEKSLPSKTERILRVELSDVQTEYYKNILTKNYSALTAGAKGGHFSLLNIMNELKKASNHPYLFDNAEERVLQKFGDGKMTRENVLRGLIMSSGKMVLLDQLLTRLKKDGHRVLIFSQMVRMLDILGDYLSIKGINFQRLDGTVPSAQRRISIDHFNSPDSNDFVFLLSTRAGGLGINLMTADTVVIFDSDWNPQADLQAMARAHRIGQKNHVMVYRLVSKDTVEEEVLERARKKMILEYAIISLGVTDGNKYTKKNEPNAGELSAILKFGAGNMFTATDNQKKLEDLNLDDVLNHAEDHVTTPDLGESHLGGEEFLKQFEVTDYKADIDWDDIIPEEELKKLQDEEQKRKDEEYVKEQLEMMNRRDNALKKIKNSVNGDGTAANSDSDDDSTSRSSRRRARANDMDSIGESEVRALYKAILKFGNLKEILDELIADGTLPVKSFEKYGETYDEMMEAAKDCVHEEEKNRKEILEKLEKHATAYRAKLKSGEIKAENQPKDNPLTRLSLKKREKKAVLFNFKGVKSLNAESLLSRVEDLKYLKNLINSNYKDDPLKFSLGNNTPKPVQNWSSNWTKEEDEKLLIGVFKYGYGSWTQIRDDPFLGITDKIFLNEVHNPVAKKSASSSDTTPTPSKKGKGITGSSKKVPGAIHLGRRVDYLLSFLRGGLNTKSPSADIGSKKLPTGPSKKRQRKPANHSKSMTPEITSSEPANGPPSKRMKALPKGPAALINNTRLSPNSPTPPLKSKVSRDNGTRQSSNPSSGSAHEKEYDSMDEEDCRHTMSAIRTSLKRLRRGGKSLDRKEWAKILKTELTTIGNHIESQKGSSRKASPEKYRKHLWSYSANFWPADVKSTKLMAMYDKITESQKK
# Chain of Protein translocase subunit SecA (Escherichia coli (strain K12)) (P10408 whole entry): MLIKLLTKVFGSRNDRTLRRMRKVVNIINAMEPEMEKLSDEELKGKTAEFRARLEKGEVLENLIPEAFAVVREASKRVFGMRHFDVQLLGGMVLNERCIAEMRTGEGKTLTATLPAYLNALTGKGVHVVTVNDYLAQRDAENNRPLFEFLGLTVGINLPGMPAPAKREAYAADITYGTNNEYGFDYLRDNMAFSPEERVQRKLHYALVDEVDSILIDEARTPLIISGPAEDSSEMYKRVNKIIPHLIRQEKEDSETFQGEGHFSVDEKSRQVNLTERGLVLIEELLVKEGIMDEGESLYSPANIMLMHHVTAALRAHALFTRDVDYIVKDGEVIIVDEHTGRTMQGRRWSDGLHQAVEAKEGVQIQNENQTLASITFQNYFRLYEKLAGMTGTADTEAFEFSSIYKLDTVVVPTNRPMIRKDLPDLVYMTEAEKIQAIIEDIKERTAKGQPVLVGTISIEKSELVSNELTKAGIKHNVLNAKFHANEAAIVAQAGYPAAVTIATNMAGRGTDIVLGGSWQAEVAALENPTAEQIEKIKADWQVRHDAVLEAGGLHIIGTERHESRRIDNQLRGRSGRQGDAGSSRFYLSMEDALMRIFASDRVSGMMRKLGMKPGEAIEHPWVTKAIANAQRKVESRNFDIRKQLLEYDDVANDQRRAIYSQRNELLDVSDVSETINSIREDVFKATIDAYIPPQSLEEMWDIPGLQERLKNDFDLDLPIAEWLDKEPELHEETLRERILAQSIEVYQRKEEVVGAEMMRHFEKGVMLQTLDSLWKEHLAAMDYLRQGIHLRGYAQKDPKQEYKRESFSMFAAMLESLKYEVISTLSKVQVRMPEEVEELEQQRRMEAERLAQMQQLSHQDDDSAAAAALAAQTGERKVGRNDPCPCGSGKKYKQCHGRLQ
SMILES,Percent Effect [1] [%],Percent Effect [2] [%],Percent Effect [3] [%],Percent Effect [4] [%],Percent Effect (Trypanosoma cruzi) [%],Percent Effect [5] [%],Percent Effect [6] [%],Percent Effect (Homo sapiens) [%],Percent Effect [7] [%],Percent Effect [8] [%],Percent Effect [9] [%]
Cc1ccc(-c2ncc(C(=O)NCCNc3ncccn3)s2)c(C)c1,-2.83,5.41,2.58,1.25,7.83,-2.4,1.8,11.8,5.42,16.1,-8.22
CC(Cn1cccn1)NCc1nc(-c2cccc(Cl)c2)no1 (stereo unspecified),-2.57,-2.63,1.2,3.09,4.76,0,5.33,11.7,3.45,11.1,2.72
COCCNc1nc(C2CCCC2)nc2c1CCNCC2,-0.492,-2.7,-0.634,-1.74,4.83,1.91,-38.6,-3.26,10.1,19.5,-2.52
CC(=O)Nc1nc(C(=O)NCc2ccc(N3CCCCCC3)nc2)cs1,-1.32,24.1,5.19,-5.11,-1.13,-4.09,20.6,29.2,4.17,22.8,-18.9
COCCN1C[C@H]2CC[C@@]3(N=C(C)N(CC4CC4)C3=O)[C@H]2C1,-4.99,5.41,1.81,-4.12,-0.391,-0.417,8.71,7.83,6.93,8.54,1.06
CCN(Cc1ccc2c(c1)OCCO2)C(=O)NCc1cc[nH]n1,-2.19,15.6,1.3,2.08,-2.06,1.47,7.03,-7.15,5.71,11.8,-19.3
Cc1cccc(COC[C@]23COC[C@H]2CN(C(=O)c2ccsc2)C3)n1,-1.49,5.41,1.58,0.368,1.95,27.9,10.9,-2.76,8.91,13.4,-5.97
CCc1ccc(-n2c(=O)[nH]c3nc(N4CCSCC4)ncc3c2=O)cc1,-2.14,21.1,0.234,-5.88,1.85,5.92,15.8,-2.32,0,5.2,45.8
Cc1ccc(NS(=O)(=O)c2cc3c(c(C(=O)O)c2)OCCO3)c(F)c1,-10.1,13.2,-8.4,15.9,10.6,1.08,11.2,-1.31,2.46,13.6,-9.81
O=C(O)c1ccn(-c2ccccc2NS(=O)(=O)c2ccccc2)n1,-4.7,0,0.362,0.187,-5.16,2.08,9.24,7.84,3.83,3.7,-5.14
Cn1cc(C(=O)NCc2cn3c(n2)CN(Cc2ccccn2)CC3)cn1,-7.16,2.7,4.33,-3.43,2.73,2.08,-0.254,-6.36,6.93,8.54,-1.37
CCCc1nc(CN2CCN(CC(O)c3ccccc3)CC2)no1 (stereo unspecified),-2.75,11.4,-0.305,1.98,-1.54,4.09,8.23,7.59,5.21,-2.53,-26.1
CC(=O)Nc1nc(C(=O)NC(C)c2ccc3c(c2)OCCO3)cs1 (stereo unspecified),-5.25,18.2,6.51,-11.3,5,-4,8.97,14.6,3.81,21.2,-21.9
Cc1ccccc1NS(=O)(=O)c1cc2c(c(C(=O)O)c1)OCCO2,-8.46,7.89,0.578,-1.17,-7.19,-6.47,5.67,2.34,2.46,1.24,3.8
Fc1cccc(N2CCCC3(CN(Cc4ccncc4)CCO3)C2)c1 (stereo unspecified),-2.7,5.33,13.4,2.73,-6.5,6.29,8.02,29.6,6.38,11.5,-3.18
c1cc2n(n1)CC(CNCc1ccc(OCC3CC3)nc1)CN2 (stereo unspecified),-1.23,20.8,11.1,4.04,7.68,0.356,3.04,-0.525,13.6,24.4,-9.69
